Results from PubChem BioAssay AID449762 (Southern Research Specialized Biocontainment Screening …, 2010).
Screen size: about 330,000 compounds; about 1,900 (0.58%) were called active. Inconclusive results (about 4%) are left out. Not all results are given here. Measured potencies and affinities stand elsewhere. A number with no mark means an inactive call. Rule as the data show it: inconclusive = inhibition above about 70% without an active follow-up result; inactive = below that.

Test: M. tuberculosis growth inhibition, HTS (AID 449762);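 also: bacterial growth assessed after seven days of incubation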
Conditions: M. tuberculosis H37Rv growth inhibition, 7H9 media; at 25 µM; hits give high values

Structure (SMILES)	inhibition
O=[N+]([O-])c1ccc(Cl)c(-c2ccc(/C=N/n3cnnc3)o2)c1	-1.71%
O=[N+]([O-])c1cc(-c2ccc(/C=N/n3cnnc3)o2)ccc1Cl	16.1%
C/C=C1\COC(C(=O)NCCCN2CCCC2=O)(C(F)(F)F)C=C1C=C(C)C (stereo unspecified)	2.64%
CN(C(=O)CSC1=Nc2ccccc2C2=NC(c3ccccc3)C(=O)N12)C1CCCCC1 (stereo unspecified)	-5.75%
NC(=O)CSC1=Nc2ccccc2C2=NC(c3ccccc3)C(=O)N12 (stereo unspecified)	4.02%
CCOC(=O)Cn1c(-c2ccccc2)cc(SC)c(C#N)c1=O	13.1%
NC(=O)Cn1nc(-c2ccccc2)nc1-c1ccccc1	-2.98%
CCOC(=O)Cn1nnc(-c2ccccc2)n1	-9.53%
CCn1c(-c2ccccc2)ccc(C#N)c1=O	-2.43%
COc1cc2cnc(-c3ccccc3)cc2cc1OC	61.6%
CN(C)/C=N/NC(=O)c1ccc(Cl)cc1	-3.16%
O=C(CCCCCn1nnc2ccccc2c1=O)Nc1ccccc1F	-1.21%
COc1ccc(CNC(=O)CN(Cc2ccc(Cl)cc2)S(=O)(=O)c2ccccc2)cc1	-11.8%
CC(=O)Nc1cc(-c2nn(C)c(=O)c3ccccc23)ccc1N1CCCCC1	5.24%
CCC(=O)Nc1cc(-c2nn(C)c(=O)c3ccccc23)ccc1N1CCCCC1	-0.54%
CC(=Nc1ccc2c(c1)CCC2)c1c(O)n(-c2ccccc2)c(=O)[nH]c1=O	0.86%
Cc1cccc(CS(=O)(=O)Cc2ccc(C(=O)NCCCN3CCOCC3)o2)c1	-7.1%
Cc1ccc(NC(=O)COC(=O)C(NS(=O)(=O)c2ccc(Cl)cc2)C(C)O)cc1 (stereo unspecified)	-2.52%
COc1cc(Cl)c(C)cc1NC(=O)COC(=O)C(NS(=O)(=O)c1ccc(Cl)cc1)C(C)O (stereo unspecified)	-9.26%
OCC(CBr)(CBr)CBr	-6.91%
CCC1=NC(c2ccc(OC)cc2)N(O)C1(C)C (stereo unspecified)	-1.62%
CC(O)(CS(=O)(=O)Cc1ccccc1)C(=O)Nc1cccc(C(F)(F)F)c1 (stereo unspecified)	8.28%
C(=N\Nc1nc(Nc2ccccc2)nc(N2CCOCC2)n1)/c1c[nH]c2ccccc12	41.1%
Cc1[nH]c2ccccc2c1/C=N/Nc1nc(Nc2ccc(F)cc2)nc(N2CCOCC2)n1	62.1%

Structure (SMILES)	inhibition
O=c1[nH]c(C2CCN(S(=O)(=O)c3ccc4c(c3)OCCO4)CC2)nc2c1nnn2Cc1ccc(F)cc1	37.9%
Cc1ccc(C)c(S(=O)(=O)N2CCC(c3nc4c(nnn4Cc4ccc(F)cc4)c(=O)[nH]3)CC2)c1	7.99%
Cn1c(CC(=O)Nc2ccc(F)cc2)c(Sc2ccccc2)c2ccccc21	3.85%
NC(=O)C1CCCN(C(=S)NCc2ccc3c(c2)OCO3)C1 (stereo unspecified)	-1.44%
CCOc1cc(/C=C/C(=O)OCC(=O)NCC2CCCO2)cc(Cl)c1OC (stereo unspecified)	1.07%
O=C(C1CC1)N1N=C(c2ccc(Cl)cc2)CC1(O)C(F)(F)F (stereo unspecified)	49%
O=C(c1ccc(Cl)cc1)N1CCCC(c2ccccc2)=N1	2.03%
CCN(CCO)C(=S)Nc1cc(S(=O)(=O)N(C)C)ccc1C	-0.4%
CCOC(=O)c1[nH]c(C)c(C(=O)N2CCN(c3ccc(OC)cc3)CC2)c1C	-0.98%
CCOC(=O)c1c(C)[nH]c(C(=O)N2CCN(c3ccc(OC)cc3)CC2)c1C	53.5%
C[C@H](CO)N1C[C@H](C)[C@H](CN(C)Cc2ccncc2)Oc2ccc(NC(=O)Nc3ccc(C(F)(F)F)cc3)cc2CC1=O	62.2%
C=CCNC(=O)c1ccc(-c2nc(-c3ccccc3)cs2)cc1	1.66%
CN(C)CCCNC(=O)c1ccc(-c2ccccc2)cc1	-5.39%
O=C(NN=C1CCCC1)c1cccc(O)c1	-8.1%
CCCNC(=O)CSc1n[nH]c(=O)n1CCc1ccccc1	7.69%
CCOC(=O)c1c(NC(=O)CCN2C(=O)c3cccc([N+](=O)[O-])c3C2=O)sc(C(=O)OC(C)C)c1C	3.56%
CCOc1ccc(NC(=O)CC2CC(C)(C)OC2=O)cc1 (stereo unspecified)	-2.88%
CCOc1ccc(Nc2nc(-c3cccnc3)cs2)cc1	4.09%
CC(=O)Nc1ccc(NC(=O)C(C)OC(=O)c2cc(S(=O)(=O)N(C)C)ccc2N2CCCC2)cc1 (stereo unspecified)	1.92%
Cc1ccc(C2=NC(C)(C)NC2=O)cc1	11.8%
CSc1nccc(N/N=C/c2ccccc2)n1	0.53%
O/N=C/c1ccnc(SCc2ccccc2)n1	16.4%
Clc1ccccc1CNC1CN2CCC1CC2 (stereo unspecified)	-2.13%
CC(CN1CCC(O)CC1)c1ccccc1 (stereo unspecified)	-0.24%

Structure (SMILES)	inhibition
FC(F)(F)c1nnc2ccc(N3CCCC3)nn12	-7.59%
FC(F)(Cl)c1nnc2ccc(Sc3ccccn3)nn12	2.59%
O=C(OCc1c(F)cccc1Cl)c1cnc2ccccc2n1	48.8%
COC(=O)c1cnc2ccccc2n1	-3.05%
CC(C)C(NS(=O)(=O)c1cccs1)C(=O)NCCCN1CCCCCC1 (stereo unspecified)	-1.69%
COc1ccc(OCCCC(=O)Nc2ccc(N3CCCCC3)cc2)cc1	-1.89%
CCCc1nnc(NC(=O)CCC(=O)N2CCN(c3nc(C)cc(C)n3)CC2)s1	0.06%
COc1ccc(S(=O)(=O)Cc2ccc(C(=O)NCCCN3CCc4ccccc4C3)o2)cc1	-0.56%
COc1cccc(OC)c1OCCCCc1c(C)n[nH]c1C	4.51%
COc1cccc(OC)c1OCCCCCc1c(C)n[nH]c1C	-7.6%
COCC(C)NC(=O)Cc1ccc(F)cc1 (stereo unspecified)	-4.61%
O=C(NC1CCN(Cc2ccccc2)CC1)c1cccc(S(=O)(=O)Nc2ccc(F)cc2)c1	37.8%
COc1ccc(NS(=O)(=O)c2cccc(C(=O)NC3CCN(Cc4ccccc4)CC3)c2)cc1	6.7%
COCc1cc(C)nc(SCc2ccccc2)c1C#N	15.8%
COc1ccc(/C=C/C(=O)Oc2cccc(/C=N/NC(=O)c3cccc(F)c3)c2)cc1	7.76%
O=C(Oc1cccc(-n2cnnn2)c1)c1ccccc1Cl	-11.6%
Cc1ccc(NC(=O)c2noc(C(C)C)c2[N+](=O)[O-])cc1	0.01%
CCc1ccccc1NC(=O)c1noc(C(C)C)c1[N+](=O)[O-]	2.17%
COc1ccc(C(C(=O)NC2CCCC2)N(Cc2ccco2)C(=O)c2snc(C(N)=O)c2N)cc1OC (stereo unspecified)	3.33%
COc1cccc(/C=N/NC(=O)c2cccc([N+](=O)[O-])c2)c1OS(=O)(=O)c1ccccc1	-10.3%
Cc1nc(-c2ccc(NC(=O)C3CC3)cc2)cs1	37.4%
Cc1cc(Nc2cc(N3CCN(C)CC3)nc(Sc3ccc(NC(=O)C4CC4)cc3)n2)n[nH]1	3.52%
COc1cccc(NC(=O)Cn2c(=O)n(-c3ccccc3)c(=O)c3oc4ccccc4c32)c1	-3.21%
Cc1ccc2c(c1)c1c(n2C)C(C(N)=O)CCC1 (stereo unspecified)	-14.2%

Structure (SMILES)	inhibition
c1ccc(Cn2c(CNc3nc4ccccc4n3CCN3CCOCC3)nc3ccccc32)cc1	10.7%
Cn1c(CNc2nc3ccccc3n2CCN2CCCCC2)nc2ccccc21	1.84%
Cc1ccc(C(=O)N/C(=C/c2cccs2)C(=O)NCCCn2ccnc2)cc1	-0.44%
O=C(NCCCSc1ccccc1)c1cccnc1	2.65%
NC(=O)N/N=C/c1ccc2cccc(OCc3ccccc3)c2n1	12.6%
O=C(Cc1ccccc1)N/N=C/c1ccccn1	-3.52%
CC(N)(C(=O)O)c1cccc(OCc2cccc(Cl)c2)c1 (stereo unspecified)	-9.95%
CN(C(=O)CSc1nccc(=O)[nH]1)C1CCCCC1	-5.2%
CCCn1c(Nc2ccccc2C)nc2ccccc21	-13.5%
CCCn1c(Nc2ccccc2)nc2ccccc21	3.3%
CCN1CCN(Cc2cc(Br)ccc2O)CC1	-0.17%
CC(C)CCC(C)NC(=O)CN1C(=O)NC(C)(c2ccc3ccccc3c2)C1=O (stereo unspecified)	-6.81%
COc1ccc(C(=O)OCC(=O)NC2CC2)cc1F	2.71%
CCNC(=S)NCc1ccco1	8.6%
NNC(=S)NCc1ccco1	-5.28%
CC[C@@H]1CN(C)[C@H]2Cc3c([nH]c4ccccc34)C(=O)C[C@@H]1[C@@H]2C(=O)OC	-5.83%
COc1ccc(C2CC(c3ccc(Cl)cc3)n3nc(N)nc3N2)cc1 (stereo unspecified)	1.53%
CCCc1nn2c(=O)c(C(c3cccc(Cl)c3)c3c(O)nc4sc(CCC)nn4c3=O)c(O)nc2s1	-6.75%
COc1ccc(NC(=O)CCc2nnc3ccc(N4CCC(C)CC4)nn23)cc1	-0.59%
CCOc1ccc(NC(=O)CCc2nnc3ccc(N4CCN(C)CC4)nn23)cc1	1.67%
O=C1CCCc2c1nc(-c1ccc([N+](=O)[O-])cc1)n2O	0.46%
CC(C)CNC(=O)/C(C#N)=C1\N=C(NC(=O)c2ccco2)c2ccccc21	12.4%
O=C(Nc1ccc(OC(F)F)c(Cl)c1)Nc1ccc2c(c1)OCO2	5.38%
Cc1cc(OC(F)F)ccc1NC(=O)Nc1ccc([N+](=O)[O-])cc1	17.3%
